Source: PubChem BioAssay AID1159580 (chemical genetic matrix, 2015)
About 2,000 (36%) of roughly 5,500 compounds were called active. Another 18% or so got no clear call; they are omitted. Rule as the data show it: active = normalized growth mostly below about 0.91 (no sharp cut-off); inconclusive = no clear call, values can overlap the other calls; inactive = mostly above about 0.92. Some of the results follow.

Assay: chemical genetic growth profiling, strain panel (AID 1159580);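 also: tested at 20 µM; growth read once vehicle control cultures reached saturation at 30 °C; 1 = growth at the plate median or of vehicle wells; lower values mean less growth of the strain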
Details: growth OD

Measured: normalized growth

CCCCC(CC)CN1CN(CC(CC)CCCC)CC(C)(N)C1 (centres undefined)
active: S. cerevisiae deletion strains, locus YJR043C, strain POL32, active compounds read low 0.37 | S. cerevisiae deletion strains, locus YJR075W, strain HOC1, active compounds read low 0.372 | S. cerevisiae deletion strains, locus YKL160W, strain elf1, active compounds read low 0.373 | S. cerevisiae deletion strains, locus YKL190W, strain CNB1, active compounds read low 0.445 | S. cerevisiae deletion strains, locus YKR001C, strain vps1, active compounds read low 0.0669 | S. cerevisiae deletion strains, locus YKR026C, strain gcn3, active compounds read low 0.059 | S. cerevisiae deletion strains, locus YKR091W, strain srl3, active compounds read low 0.0561 | S. cerevisiae deletion strains, locus YLL001W, strain dnm1, active compounds read low 0.0613 | S. cerevisiae deletion strains, locus YLL026W, active compounds read low 0.0554 | S. cerevisiae deletion strains, locus YLL041C, strain sdh2, active compounds read low 0.0528 | S. cerevisiae deletion strains, locus YLR027C, strain aat2, active compounds read low 0.0535 | S. cerevisiae deletion strains, locus YLR039C, strain RIC1, active compounds read low 0.352 | S. cerevisiae deletion strains, locus YLR058C, strain SHM2, active compounds read low 0.525 | S. cerevisiae deletion strains, locus YLR102C, strain apc9, active compounds read low 0.832 | S. cerevisiae deletion strains, locus YLR221C, strain rsa3, active compounds read low 0.0576 | S. cerevisiae deletion strains, locus YLR258W, strain gsy2, active compounds read low 0.0568 | S. cerevisiae deletion strains, locus YLR262C, strain YPT6 (second series), active compounds read low 0.0741 | S. cerevisiae deletion strains, locus YLR262C, strain YPT6, active compounds read low 0.269 | S. cerevisiae deletion strains, locus YLR268W, strain sec22, active compounds read low 0.484 | S. cerevisiae deletion strains, locus YLR320W, strain mms22, active compounds read low 0.0732 | S. cerevisiae deletion strains, locus YLR330W, strain CHS5, active compounds read low 0.437 | S. cerevisiae deletion strains, locus YLR342W, strain FKS1 (second series), active compounds read low 0.254 | S. cerevisiae deletion strains, locus YLR342W, strain FKS1, active compounds read low 0.0622 | S. cerevisiae deletion strains, locus YLR357W, strain rsc2, active compounds read low 0.114 | S. cerevisiae deletion strains, locus YLR370C, strain arc18, active compounds read low 0.0656 | S. cerevisiae deletion strains, locus YLR371W, strain rom2, active compounds read low 0.23 | S. cerevisiae deletion strains, locus YLR384C, strain iki3, active compounds read low 0.0552 | S. cerevisiae deletion strains, locus YLR418C, strain cdc73, active compounds read low 0.153 | S. cerevisiae deletion strains, locus YML016C, strain PPZ1, active compounds read low 0.743 | S. cerevisiae deletion strains, locus YML032C, strain rad52, active compounds read low 0.407 | S. cerevisiae deletion strains, locus YML120C, strain ndi1, active compounds read low 0.0565 | S. cerevisiae deletion strains, locus YML124C, strain tub3, active compounds read low 0.692 | S. cerevisiae deletion strains, locus YMR058W, strain fet3, active compounds read low 0.0601 | S. cerevisiae deletion strains, locus YMR078C, strain ctf18, active compounds read low 0.802 | S. cerevisiae deletion strains, locus YMR125W, strain sto1, active compounds read low 0.0743 | S. cerevisiae deletion strains, locus YMR129W, active compounds read low 0.0564 | S. cerevisiae deletion strains, locus YMR205C, strain PFK2, active compounds read low 0.0816 | S. cerevisiae deletion strains, locus YMR223W, strain ubp8, active compounds read low 0.316 | S. cerevisiae deletion strains, locus YMR231W, strain pep5, active compounds read low 0.0615 | S. cerevisiae deletion strains, locus YMR263W, strain SAP30, active compounds read low 0.489 | S. cerevisiae deletion strains, locus YMR307W, strain GAS1, active compounds read low 0.162 | S. cerevisiae deletion strains, locus YNL067W, strain RPL9B, active compounds read low 0.605 | S. cerevisiae deletion strains, locus YNL071W, strain lat1, active compounds read low 0.058 | S. cerevisiae deletion strains, locus YNL128W, strain TEP1, active compounds read low 0.288 | S. cerevisiae deletion strains, locus YNL153C, strain GIM3, active compounds read low 0.356 | S. cerevisiae deletion strains, locus YNL209W, strain ssb2, active compounds read low 0.0575 | S. cerevisiae deletion strains, locus YNL233W, strain BNI4, active compounds read low 0.26 | S. cerevisiae deletion strains, locus YNL248C, strain rpa49, active compounds read low 0.0852 | S. cerevisiae deletion strains, locus YNL307C, strain MCK1, active compounds read low 0.262 | S. cerevisiae deletion strains, locus YNL322C, strain KRE1 (second series), active compounds read low 0.0601 | S. cerevisiae deletion strains, locus YNL322C, strain KRE1, active compounds read low 0.336 | S. cerevisiae deletion strains, locus YNR049C, strain mso1, active compounds read low 0.0593 | S. cerevisiae deletion strains, locus YNR052C, strain pop2, active compounds read low 0.0951 | S. cerevisiae deletion strains, locus YOL006C, strain TOP1, active compounds read low 0.196 | S. cerevisiae deletion strains, locus YOL147C, strain pex11, active compounds read low 0.497 | S. cerevisiae deletion strains, locus YOR001W, strain rrp6, active compounds read low 0.0714 | S. cerevisiae deletion strains, locus YOR061W, strain CKA2, active compounds read low 0.583 | S. cerevisiae deletion strains, locus YOR069W, strain VPS5, active compounds read low 0.736 | S. cerevisiae deletion strains, locus YOR070C, strain gyp1, active compounds read low 0.0567 | S. cerevisiae deletion strains, locus YOR080W, strain dia2, active compounds read low 0.0601 | S. cerevisiae deletion strains, locus YOR083W, strain WHI5, active compounds read low 0.0602 | S. cerevisiae deletion strains, locus YOR106W, strain vam3, active compounds read low 0.0665 | S. cerevisiae deletion strains, locus YOR136W, strain idh2, active compounds read low 0.607 | S. cerevisiae deletion strains, locus YOR144C, strain elg1, active compounds read low 0.662 | S. cerevisiae deletion strains, locus YOR184W, strain ser1, active compounds read low 0.325 | S. cerevisiae deletion strains, locus YOR265W, strain rbl2, active compounds read low 0.0536 | S. cerevisiae deletion strains, locus YOR270C, strain vph1, active compounds read low 0.0981 | S. cerevisiae deletion strains, locus YOR290C, strain snf2, active compounds read low 0.0607 | S. cerevisiae deletion strains, locus YOR316C, strain cot1, active compounds read low 0.863 | S. cerevisiae deletion strains, locus YPL051W, strain arl3, active compounds read low 0.0603 | S. cerevisiae deletion strains, locus YPL055C, strain LGE1, active compounds read low 0.189 | S. cerevisiae deletion strains, locus YPL078C, strain atp4, active compounds read low 0.0642 | S. cerevisiae deletion strains, locus YPL106C, strain sse1, active compounds read low 0.0997 | S. cerevisiae deletion strains, locus YPL240C, strain hsp82, active compounds read low 0.0539 | S. cerevisiae deletion strains, locus YPL241C, strain CIN2, active compounds read low 0.733 | S. cerevisiae deletion strains, locus YPR119W, strain clb2, active compounds read low 0.627 | S. cerevisiae deletion strains, locus YPR163C, strain tif3, active compounds read low 0.178 | S. cerevisiae deletion strains, locus YPR167C, strain met16, active compounds read low 0.533 | S. cerevisiae deletion strains, strain wtn01, active compounds read low 0.425 | S. cerevisiae strains, strain wild type, active compounds read low 0.21
inactive: S. cerevisiae deletion strains, locus YKL009W, strain mrt4, active compounds read low 0.939 | S. cerevisiae deletion strains, locus YKL068W, active compounds read low 1.01 | S. cerevisiae deletion strains, locus YKL085W, strain MDH1 (second series), active compounds read low 0.994 | S. cerevisiae deletion strains, locus YKL085W, strain MDH1, active compounds read low 0.994 | S. cerevisiae deletion strains, locus YNL250W, strain rad50, active compounds read low 1.01 | S. cerevisiae deletion strains, locus YNL271C, strain bni1, active compounds read low 0.997 | S. cerevisiae deletion strains, locus YNL298W, strain CLA4, active compounds read low 1.01 | S. cerevisiae deletion strains, locus YOL012C, strain htz1 0.192 | S. cerevisiae deletion strains, locus YPR141C, strain kar3, active compounds read low 1.01
